Pol iota inh – qHTS for Inhibitors of Polymerase Iota. DNA polymerase iota (Homo sapiens), Q9UNA4. Pol iota fluorescent replication assay, 10 min. Potency, µM (titrated, usually from 115 µM), for the others: at the top dose activity, negative = inhibition, actives largely listed as inhibitors. 1% of 390,000 active; further: potency means the concentration at half of the fitted maximal effect
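Pol iota at 10 nM preincubated 15 min with compounds at room temperature; reaction started with fluorescent substrate, 50 nM final. Fluorescence read kinetically at 0 and 10 min; buffer-only wells as negative control.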
POLH inh – qHTS for Inhibitors of Polymerase Eta; Potency, µM (top dose mostly 114 µM), without a hit: at the top dose activity change, negative = inhibition, actives largely listed as inhibitors; DNA polymerase eta (Homo sapiens), Q9Y253; 1.2% of 390,000 active; recombinant Pol eta, fluorescent DNA replication assay; AID 588591, 2011; further: potency means the concentration at half of the fitted maximal effect; on the % scale 0 is the no-effect control and ±100 the full control effect
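Fluorescent replication assay: 50 nM final substrate added after a 15 min room-temperature compound preincubation with 10 nM enzyme. Signal taken at 0 min and again at 10 min.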
POLK inh – qHTS for Inhibitors of Polymerase Kappa; purified Pol kappa, fluorescent DNA synthesis assay, 10 min; DNA polymerase kappa (Homo sapiens), Q9UBT6; 0.53% of 400,000 active; Potency, µM (series often up to 107 µM), for the others: top-dose activity, negative = inhibition, most hits filed as inhibitors; further: potency means the concentration at half of the fitted maximal effect; on the % scale 0 is the no-effect control and ±100 the full control effect
Target sequence (Q9UBT6 whole entry, looked up): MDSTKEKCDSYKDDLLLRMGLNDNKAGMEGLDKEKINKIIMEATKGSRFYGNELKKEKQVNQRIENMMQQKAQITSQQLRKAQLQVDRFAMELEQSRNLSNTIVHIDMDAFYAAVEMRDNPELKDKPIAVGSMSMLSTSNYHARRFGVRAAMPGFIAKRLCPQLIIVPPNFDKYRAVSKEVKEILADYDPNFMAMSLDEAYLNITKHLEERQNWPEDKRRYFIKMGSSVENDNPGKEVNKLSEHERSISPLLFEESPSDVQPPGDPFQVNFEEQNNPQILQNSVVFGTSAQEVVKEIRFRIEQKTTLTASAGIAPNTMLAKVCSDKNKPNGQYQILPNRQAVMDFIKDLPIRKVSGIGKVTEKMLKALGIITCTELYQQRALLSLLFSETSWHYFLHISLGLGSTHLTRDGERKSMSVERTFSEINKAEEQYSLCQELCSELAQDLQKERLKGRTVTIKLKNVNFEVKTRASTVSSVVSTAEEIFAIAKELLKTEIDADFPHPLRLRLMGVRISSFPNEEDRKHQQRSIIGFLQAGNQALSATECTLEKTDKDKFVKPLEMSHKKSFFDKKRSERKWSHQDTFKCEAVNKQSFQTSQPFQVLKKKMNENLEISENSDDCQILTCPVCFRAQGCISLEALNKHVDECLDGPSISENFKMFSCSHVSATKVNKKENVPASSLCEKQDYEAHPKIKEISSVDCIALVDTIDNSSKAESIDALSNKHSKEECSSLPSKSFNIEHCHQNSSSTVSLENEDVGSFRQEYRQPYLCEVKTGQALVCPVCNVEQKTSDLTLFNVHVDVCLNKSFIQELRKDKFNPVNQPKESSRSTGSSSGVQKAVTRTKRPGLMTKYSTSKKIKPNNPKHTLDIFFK
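10 nM Pol kappa preincubated 15 min at room temperature with compounds, then reaction started with substrate at 50 nM final. Fluorescence read kinetically at 0 and 10 min; buffer-only wells served as negative control.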
PI5P4K alpha inh – qHTS for Inhibitors of phosphatidylinositol 5-phosphate 4-kinase (PI5P4K); Phosphatidylinositol 5-phosphate 4-kinase type-2 alpha (Homo sapiens), P48426; PI5P4Kalpha enzyme, ADP-Glo luminescence, 60 min; stronger effect = lower value; max response, %; 1.2% of 330,000 active; AID 652105, 2013; active means max response of -50% or lower; inconclusive means between -30% and -50%; inactive means -30% or higher; further: value at the top dose of about 77 µM; on the % scale 0 is the no-effect control and ±100 the full control effect
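Single end-point luminescence (ADP-Glo) quantified ADP from PI5P4Kalpha turnover; ATP 5 microM final, 1 h at RT, 0.1% CHAPS and 0.28 mM EGTA in HEPES pH 7.4.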
Pol beta inh – qHTS Assay for Inhibitors of DNA Polymerase Beta | Potency, µM (doses to about 114 µM), for inactives: at the top dose activity change, negative = inhibition, actives largely listed as inhibitors | 1.3% of 340,000 active | P06746 | AID 485314, 2010 | Pol beta primer extension/strand displacement, fluorescence kinetic; further: potency means the concentration at half of the fitted maximal effect; on the % scale 0 is the no-effect control and ±100 the full control effect
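Enzyme-only controls used 10 nM Pol beta; buffer lacking enzyme served as negative control. Compound preincubated 15 min, then 50 nM substrate added; 0 and 10 min reads at room temperature.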
ALOX12 inh – Primary qHTS assay for inhibitors of human arachidonate 12S-lipoxygenase (ALOX12): Round 2. Polyunsaturated fatty acid lipoxygenase ALOX12 (Homo sapiens), P18054. purified 12hLO, xylenol orange hydroperoxide absorbance. Potency, µM (highest dose often 108 µM), inactives show top-dose activity change, negative = inhibition, most hits filed as inhibitors. 1.1% of 580,000 active. AID 1671190, 2021; further: potency means the concentration at half of the fitted maximal effect; on the % scale 0 is the no-effect control and ±100 the full control effect
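Hydroperoxide product was detected by ferrous iron/xylenol orange as the 573 to 405 nm absorbance ratio. Arachidonic acid at 40 uM (final) was turned over for 30 min at room temperature by 150 nM human 12hLO, pH 7.0 Hepes buffer, after 15 min compound preincubation.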
* = called active by the depositor; ? = inconclusive; · = no result given; ! = not confirmed by another sample; [ ] = remark or other dose. In the library only some 2.9% were active in any assay of this set; here they are far more common. Unless noted, the call rests on the fitted dose curve; in most records, active means well fitted inhibition curve with a large enough effect; inconclusive means small, poorly fitted or top-dose-only effect, or another doubt; inactive means no such curve, though single readings can be large or run the other way.

SMILES	Pol iota inh	POLH inh	POLK inh	PI5P4K alpha inh	Pol beta inh	ALOX12 inh
O=C(Nc1ccc(Cl)c(C(F)(F)F)c1)c1ccc(F)cc1F	·	·	·	·	·	-2%
O=C(N=Nc1c(O)[nH]c2ccc(F)cc12)c1ccc(NS(=O)(=O)c2cccs2)cc1	20%	?	-8%	-15	·	-30%
CCN1C(=O)[C@@H]2[C@@H]3CN(S(=O)(=O)c4ccc(C)cc4)[C@@H](c4ccccc4)[C@@H]3C(=O)C[C@@H]2C1=O	·	·	·	0	·	?
CC(C)CCNC(=O)C(=O)N1CCN(C(=O)c2cc3ccccc3[nH]2)CC1	·	·	·	·	·	3%
Cn1c(=O)c2c(nc(NCc3ccccc3)n2Cc2cccc(Br)c2)n(C)c1=O	·	·	·	·	·	-12%
Cc1ccc(C2C3=C(CCCC3=O)Nc3nc(SCCC(C)C)[nH]c(=O)c32)o1 (centres undefined)	·	·	·	·	·	7.9µM*
O=C1NC(=S)SC1=Cc1ccc2c(c1)OCO2	21%	-4%	-4%	-78*	·	-15%
O=C(Nc1cccc(NC(=O)c2ccc(Br)o2)n1)c1ccc(Br)o1	14µM*	?	-11%	·	26%	-10%
Cc1ccc(-c2cc(-c3ccc(F)cc3)nc(N)c2C#N)o1	7%	-1%	-14%	?	-18%	6.3µM*
Cc1ccc(-c2cn(CCN)c(-c3ccncc3)n2)cc1	32µM*	-1%	-17%	7	·	-14%
NC(=O)C(c1ccccc1)N(Cc1cccs1)C1CC1 (centres undefined)	·	·	·	·	·	6%
COc1cccc(-c2cc3c(=O)n(CCNC(=O)c4cccc5[nH]ccc45)ccn3n2)c1	·	·	·	·	·	14%
Cc1cc(C)c2c(C(=O)O)cc(-c3cccnc3)nc2c1	·	·	·	·	·	0%
CC12CN3CC(C)(CN(C1)C3c1ccc3ccccc3c1O)C2=O (centres undefined)	79µM*	-9%	-6%	-3	12%	-25%
Cc1ccc(C(=O)N2CCC3(CC2)NC(=O)N(c2cccc(F)c2)N3)cc1	·	·	·	·	·	2.5µM*
O=C(O)c1c2c(nc3ccc(S(=O)(=O)N4CCC(C(=O)N5CCCCC5)CC4)cc13)CCCC2	?	32µM*	?	4	-2%	?
O=C(c1cccc(OC(F)F)c1)n1ccccc1=NC1CCCCC1	·	·	·	·	·	-6%
Cc1cc(C)cc(NC(=O)Cc2ccc(S(=O)(=O)N3CCCC3)s2)c1	-16%	1%	-24%	0	·	78%
CC1(C)CC(N2CCCC2)=CC(=[N+]2CCCC2)C1	0%	-6%	2%[60.1 µM]	-3	-13%	40µM*
COC(=O)c1cccc(-n2c(C)cc(C=O)c2C)c1	7%	-17%	-8%	8	12%	5%
Cc1cc2n(CC(O)COc3ccccc3)c(=O)c3ccccc3n2n1 (centres undefined)	·	·	·	·	·	36%
O=C(NC(=S)NCc1ccco1)c1ccc(Br)cc1	98%	0%	2%	11	71%	16µM*
Cc1nc2nc(C)c(CCC(=O)NCCCN3CCN(c4cccc(Cl)c4)CC3)c(C)n2n1	32µM*!	-6%	3%	-6	15%	?
Cc1ccc(NC(=O)c2ccc(=O)[nH]n2)cc1S(=O)(=O)Nc1ccccc1Cl	2%	-17%	2%	6	·	254%
CC(=O)NC1(C)CCCN(Cc2cccc(-c3ccc4c(ccn4C)c3)c2)C1 (centres undefined)	·	·	·	·	·	35µM*
SMILES	Pol iota inh	POLH inh	POLK inh	PI5P4K alpha inh	Pol beta inh	ALOX12 inh
CCOC(=O)c1ccc(NC(=O)CSc2nc3sc(C(=O)O)c(C)c3c(=O)[nH]2)cc1	9%	-10%	-28%	-81*	9%	-17%
COc1cc(/C=N/NC(=O)c2ccc(NS(=O)(=O)c3cccs3)cc2)cc(OC)c1O	-27%	-28%	-8%	-60*	·	?
Oc1cc(NCc2ccc(F)cc2)cc2cccnc12	77%	-14%	-6%	·	·	?
O=C1N/C(=C/c2ccc(N3CCOCC3)o2)C(=O)N1c1ccccc1	?	8%	-10%	-9	1%	-13%
CN(C)c1ccc(-c2nnc([C@H]3CCN(CC4CCCCC4)C3)o2)cc1	·	·	·	·	·	2%[176 µM]
CC(C)(C)c1ccc(C(=O)NC(=S)NCc2ccco2)cc1	-12%	-26%	-7%	0	0%	14µM*
COc1ccc(C2/C(=C(\O)c3ccc(C)cc3)C(=O)C(=O)N2CCCO)cc1 (centres undefined)	·	·	·	·	·	0.56µM*
CCCCCCCCC(C)O (centres undefined)	·	·	-9%[12 µM]	·	·	·
CCCn1c(=O)n(CC(=O)Nc2ccc(Oc3ccccc3)cc2)c(=O)c2c1nc(C)n2CCOC	·	·	·	·	·	-12%
O=C1OC(c2ccccc2)(c2cc(Br)ccc2O)c2ccccc21 (centres undefined)	20%	-24%	3%	-7	·	45µM*
COc1ccccc1N1CCN(Cc2cc(Br)c(O)c3ncccc23)CC1	66%	-2%	-20%	-23	21%	35µM*
COc1ccc(NC(=O)c2cc(-c3ccc[nH]3)n[nH]2)cc1F	·	·	·	·	·	-15%
CC1CC1C(=O)NCCC12CC3CC(CC(C3)C1)C2 (centres undefined)	·	·	·	·	·	-3%
COc1cccc(-n2c(Cc3cc(=O)[nH]c(=O)[nH]3)nnc2SCC(=O)N2CCCCC2)c1	29%	-15%	20%	-2	-2%	8.9µM*
COc1ccc(C(=O)Nc2c(N)nc(SCC(=O)Nc3ccc(NC(C)=O)cc3)[nH]c2=O)cc1	79µM*	?	?	2	35µM*	11%
COC(=O)c1ccc(NC(=O)c2ccc(CNC(=O)OC(C)(C)C)cc2)cc1	·	·	·	·	·	-5%
FC(F)(F)c1cccc(N2CCCCC2)c1	·	·	·	-2	·	6%
CCOc1ccccc1C1C2C(=O)N(c3ccccc3)C(=O)C2ON1c1ccccc1 (centres undefined)	56µM*	-18%	-7%	·	5%	0%
CCOC(=O)c1c2c3c(c(Cl)ccc3[nH]c1=O)C(=O)c1ccccc1-2	?	79µM*	?	-22	?	-10%
COCCSc1ccccc1C(=O)Nc1ccc(Cl)cn1	11%	-11%	5%	4	2%	-13%
Cn1nc(-c2ccc(OCC(=O)Nc3cccc(C(F)(F)F)c3)cc2)c2ccccc2c1=O	12%	79µM*	-6%	·	?	-1%
CC1CCN(C(=O)c2ccc([N+](=O)[O-])o2)CC1	20%	2%	-11%	-1	19%	2%
Cc1nc2c(OCc3ccccc3)cccn2c1N(C)C(=O)C1CCCCC1	·	·	·	5	·	50µM*
O=C(O)c1cc(-c2ccc(/C=N/Nc3ccc(Cl)cc3)o2)ccc1Cl	?	?	-23%	·	-20%	?

Compound activity: PubChem, National Center for Advancing Translational Sciences (NCATS)
